DT40 TDP1 no CPT – qHTS for Inhibitors of human tyrosyl-DNA phosphodiesterase 1 (TDP1): qHTS in cells in absence of CPT; DT40 Tdp1-/- hTDP1 cells, no CPT, ATP luminescence, 48 h; Potency, µM (top dose mostly 46.2 µM), for inactives: at the highest dose activity change, negative = growth inhibition, hits mostly inhibitors; hit rate 15% among 420,000; also: potency is read from the fitted curve at half-maximal effect; nearly all actives have a fitted effect of over 55% in size
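Camptothecin absent (DMSO only). Human TDP1-complemented DT40 knockout cells, 400 cells/well, 37 °C for minimum 48 hr; ATP measured via CellTiter-Glo, 30 min dark incubation, luminescence.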
ELG1 DNA repair – inhibitors of ELG1-dependent DNA repair in HEK293T cells; HEK293T ELG1-luciferase reporter, luminescence, 16 h; DNA damage induced by 5-fluorouridine; Potency, µM (series often up to 46.1 µM), for inactives: at the highest dose activity change, negative = inhibition, usual class: inhibitors; hit rate 2.3% among 330,000; also: potency is read from the fitted curve at half-maximal effect; nearly all actives have a fitted effect of over 55% in size
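Reporter activity after DNA damage by 5-fluorouridine is monitored. Compound-treated cells incubate 16 hr at 37 °C, then ONE-Glo is added for 30 min before luminescence reading.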
Giardia killer – kills Giardia lamblia; hit rate 0.15% among 340,000; AID 540267; Giardia lamblia trophozoite viability; activity change, % at 7.66 µM, hits read low; in the data active = activity change below about -80%; inconclusive = between about -30% and that limit;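 also: parasites exposed to compound for two days anaerobically before the ATP read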
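Compounds were tested on trophozoites seeded at 100 cells/well and held 48 hrs at 37 deg C anaerobically. An ATP-based luminescent kit measured the remaining live cells.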
IL1B secr inh – inhibitors of inflammasome signaling (IL-1 beta secretion); activity change, % at 57.5 µM; THP-1 LPS/ATP IL-1B secretion, AlphaLISA, 16 h; hits give low values; AID 743279; hit rate 4.7% among 360,000; in the data active = activity change below about -50%; inconclusive = mostly about -30% to -49%
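THP-1 cells pretreated 1 hr with compounds (up to 57.5 uM final), then stimulated with LPS (250 ng/mL final) plus ATP (1.25 mM final); secreted IL-1B measured by AlphaLISA after 16 hr, decreased signal indicating inhibition.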
DT40 TDP1 CPT – DT40-hTDP1 cell growth loss with CPT | chicken DT40 Tdp1-/-;hTDP1 cells + 20 nM CPT, ATP luminescence, 48 h | Potency, µM (top dose mostly 46.2 µM), inactives show at the top dose activity change, negative = growth inhibition, usual class: inhibitors | hit rate 12% among 420,000 | AID 686979; also: potency is read from the fitted curve at half-maximal effect; nearly all actives have a fitted effect of over 55% in size
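Chicken DT40 Tdp1-/- cells stably complemented with human TDP1 were seeded at 400 cells/well in medium containing 20 nM camptothecin, exposed to pin-transferred compounds, and grown at 37 °C for at least 48 hr. Viability was read as ATP luminescence.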
TDP1 block – blocks human tyrosyl-DNA phosphodiesterase 1. hit rate 0.28% among 350,000. recombinant TDP1, AlphaScreen DNA substrate cleavage. Q9NUW8. AID 485290. Potency, µM (doses to about 130 µM), for inactives: at the highest dose activity change, negative = inhibition, usual class: inhibitors; also: potency is read from the fitted curve at half-maximal effect; nearly all actives have a fitted effect of over 40% in size
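Recombinant human Tdp1 (E. coli-expressed, 1 nM final) preincubated with compounds 15 min at room temperature, then 5'-biotin/3'-phosphotyrosine-FITC DNA substrate (15 nM final) added for 5 min. AlphaScreen beads (10 ug/ml final) added 10 min; cleavage lowers signal.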
Starred values were filed as active, the others as inactive; ? = inconclusive; / = not tested or not shown; [ ] = remark or other dose. The list is not random: actives were taken first. Their share in the collection is about 19%. Unless noted, calls follow the shape of the dose curve; as a rule, active = well fitted curve in the direction sought with a large enough effect; inconclusive = small, poorly fitted or top-dose-only effect, or another doubt; inactive = no such curve, though single readings can be large; an effect the other way counts as inactive or inconclusive. % is scaled to controls: 0 for no effect and ±100 for the full control effect.

SMILES | DT40 TDP1 no CPT | ELG1 DNA repair | Giardia killer | IL1B secr inh | DT40 TDP1 CPT | TDP1 block
O=c1[nH]cc(S(=O)(=O)N2CCOCC2)c(=O)[nH]1 | -4.3% | 5.6% | -14.4 | -1.4 | -4.9% | -7.7%
COCC(=O)N(Cc1cc2ccccc2[nH]c1=O)c1ccccc1OC | -14.0% | 1.2% | 14.3 | 15.0 | 2.5% | 3.6%
Cc1ccc(C(=O)OCc2cc(=O)n3nc(CC(C)C)sc3n2)cc1 | -6.1% | / | / | / | -26.1% | 1.9%
COc1ccc(N(C(=O)c2ccccc2)S(=O)(=O)c2cccs2)cc1 | 20.6µM* | ? | -7.3 | 7.5 | ? | -13.5%
CCN(CC)c1ccc(/C=C/c2c(C)cnc3ccccc23)cc1 | 11.2µM* | / | / | / | ? | /
CC1=CC(c2ccccc2)=NS(=O)(=O)N1 | -5.1% | ? | -0.7 | -104.0* | -5.9% | 0.3%[56.1 µM]
CC1=NN(C(C#N)c2c(C)nn(Cc3ccccc3)c2C)C(C)(C)C1 (stereo not given) | 2.7% | -3.3% | 5.1 | 2.7 | -3.7% | 6.0%
OC1(C#CCCN2CCCCC2)c2ccccc2-c2ccccc21 | -24.6% | 12.3% | -0.4 | 2.1 | -5.9% | -5.4%
CC(=O)NC(CC(=O)Oc1ccc(C)cc1Br)c1ccccc1 (stereo not given) | 7.7% | -3.1% | 2.9 | -5.5 | 16.9% | 2.2%
COc1ccc(C2Nc3ccccc3C(=O)N2CC(C)(C)C)cc1COc1ccc(NC(C)=O)cc1 (stereo not given) | / | / | / | / | / | 3.8%
O=C(C1=C[C@@H](c2csc3ccccc23)C[C@@H](OCc2ccc(CO)cc2)O1)N1CCOCC1 | -23.7% | ? | -7.4 | -19.3 | ? | 5.1%
Cc1ccc(S(=O)(=O)Nc2ccc(NS(=O)(=O)c3ccc(C)cc3)c3ncccc23)cc1 | / | / | / | / | / | 21.5%
O=C1CCN(Cc2ccccc2)C=C1c1ccc(Cl)cc1 | ? | 5.5% | -8.9 | -5.5 | 23.1µM* | 4.5%
Oc1c(Br)cc(Br)cc1CNc1cccc2cccnc12 | ? | ? | -0.6 | 0.0 | 16.4µM* | 7.1%
CCN(CC)C(=O)C1=C(C)N(CCC2=CCCCC2)C(=O)C(CC(=O)NCc2cccc3ccccc23)C1 (stereo not given) | ? | / | / | -57.3* | 16.4µM* | /
COc1ccccc1OCCNC(=O)c1cc(C2CC2)nc2c1cnn2C(C)C | ? | 12.6µM* | -10.8 | 2.3 | ? | -3.8%
CC1CCCCC1NC(=O)COc1ncnc2sccc12 (stereo not given) | 1.0% | 12.5% | -1.5 | 24.4 | 0.3% | -0.1%
COC(=O)c1c(C(=O)OC)n(CCCN)c2ccc(C)cc12 | 13µM* | 14.9% | -18.4 | ? | 23.1µM* | -9.1%
Cc1ccc([N+](=O)[O-])cc1N/C=C/C(=O)c1ccco1 | 20.6µM* | ? | -0.7 | 4.9 | ? | -0.5%
COc1ccc(CN2CCC3CC2c2cc(Cl)ccc23)cc1 (stereo not given) | 18.4µM* | / | -15.7 | 11.2 | 18.4µM* | /
CC1CN(CCCCN2C(=O)c3ccccc3C2=O)CC(C)O1 (stereo not given) | 22.6% | 16.0% | 21.1 | 14.6 | -11.2% | /
O=C(c1cnn2c(C(F)F)cc(C3CC3)nc12)N1CCCC1 | -23.7% | 1.2% | -5.1 | 20.6 | -17.4% | 2.2%
Cc1cc(C)cc(C(=O)Nc2ccncc2)c1 | -29.7% | -10.1% | 9.1 | -13.0 | ? | 2.3%
CCOC(=O)c1ccc(/C=C2\c3ccccc3C(=O)N2c2ccccc2)cc1F | ? | ? | 63.4 | 72.9 | 18.4µM* | 4.0%
CCc1nnc(NC(=O)CC23CC4CC(CC(Br)(C4)C2)C3)s1 | -2.4% | 9.4% | 19.0 | -15.1 | -2.1% | -0.4%
